# AID504770: growth inhibitors of E. coli YBA685 in a screen for V. cholerae RctB (chromosome II replication) inhibitors; E. coli YBA685 rctB-dependent plasmid, OD600 growth, 3 h; stronger effect = lower value; z-score (test concentration not listed); 130,000 tested, 0.27% active; in the data active means z-score below about -2, passing the limit was not always enough
# Mtb MbtI inh: inhibitors of Mycobacterium tuberculosis siderophore enzyme MbtI; P9WFX0; purified MbtI enzyme, fluorescence intensity read-out; inhibition, % (concentration not given with the values); 100,000 tested, 0.89% active; AID 493033; in the data active means inhibition mostly above about 56%, no sharp cut-off; inactive means mostly below about 77%
# Target sequence (P9WFX0 whole entry, looked up): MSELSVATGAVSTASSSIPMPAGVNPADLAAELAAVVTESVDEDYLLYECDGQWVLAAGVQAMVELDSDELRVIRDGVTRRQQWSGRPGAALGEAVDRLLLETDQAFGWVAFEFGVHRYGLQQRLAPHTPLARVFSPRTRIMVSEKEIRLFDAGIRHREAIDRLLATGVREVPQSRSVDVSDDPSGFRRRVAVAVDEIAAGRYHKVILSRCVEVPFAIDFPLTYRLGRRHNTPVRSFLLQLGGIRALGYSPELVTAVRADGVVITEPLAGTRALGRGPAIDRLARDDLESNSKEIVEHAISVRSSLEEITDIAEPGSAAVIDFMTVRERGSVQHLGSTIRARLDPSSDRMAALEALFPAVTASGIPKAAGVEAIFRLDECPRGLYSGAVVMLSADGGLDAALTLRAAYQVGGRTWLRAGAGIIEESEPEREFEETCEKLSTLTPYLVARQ
# Mtb MenB inh: inhibitors of Mycobacterium tuberculosis MenB enzyme; P9WNP5; MenB enzyme assay, absorbance read-out; inhibition, % (test concentration not listed); 100,000 tested, 0.43% active; AID 540299; in the data active means inhibition above about 21%, passing the limit was not always enough
# Polio RdRp inh: poliovirus RNA polymerase inhibition. P03300. poliovirus polymerase elongation, fluorescence polarization; stronger effect = lower value. % elongation, % (compound at 16.7 µg/mL). 150,000 tested, 0.66% active; in the data active means % elongation below about 90%
# An asterisk follows results filed as active; i = inactive; nt = no result shown. Rows were chosen to be rich in hits. Some 1.4% of all compounds tested hit in one or more screens of this group.
SMILES,AID504770,Mtb MbtI inh,Mtb MenB inh,Polio RdRp inh
COc1cc(Cl)cc(/C=N/n2c(-c3ccc(C)cc3)n[nH]c2=S)c1O,-0.45,35,-58,97
CN1CCc2c(sc(NC(=O)c3ccc4ncsc4c3)c2C(N)=O)C1,-0.7,nt,nt,nt
O=C(Nc1ccccc1C(=O)O)c1cccs1,-0.4,89*,27,98
Nc1nc(CN2CCCCC2)cs1,-0.75,-12,39*,101
CN1CCC2(CC1)N=C(c1ccccc1)C(=S)N2,-0.35,15,-23,101
N#Cc1c2c(c(-c3ccccc3)[nH]c1=S)CCCC2,0.35,51*,-22,101
Cc1nn(C(=O)c2cccnc2)c(-c2ccccc2)c1Sc1ccccc1,-0.55,-9,-15,101
CC1Cc2ccccc2N1C(=O)/C=C/c1cccc(F)c1 (stereo not drawn),0.1,14,-5,98
Cc1nc(C(F)(F)F)ccc1C(=O)NCc1ccccc1,1.1,nt,nt,nt
C1=C(C23CC4CC(CC(C4)C2)C3)SC2=NCCN12,0.2,69*,-7,99
c1cnc2c(CN3CCOCC3)cccc2c1,0.4,-5,nt,101
Cc1ccc(-c2nnc(Nc3ccccc3)c3ccccc23)cc1S(=O)(=O)N1CCCCC1,-0.45,9,4,102
Cc1cccc(C)c1Nc1c(-c2ccccc2F)nc2cccc(C)n12,nt,nt,nt,88*
CN(C)c1ccc(NC(=S)c2ccccn2)cc1,-1.2,68*,-61,103
Cn1c(C(=O)NCCC2=CCCCC2)cc2oc3ccccc3c21,0.45,119,0,102
CC(C)OC(=O)CN1C(=O)C(C)(C)Oc2ccc(C(=O)Nc3ccccc3)cc21,1.1,0,25*,103
CCc1ccc(NC(=O)c2cc3c(=O)n(C)c4ccccc4c3s2)cc1,0.35,-4,-18,101
O=C(COc1ccc(Cl)cc1)OCc1ccc(Br)cc1,0.9,-9,nt,99
CN(C)S(=O)(=O)c1ccc(C(=O)Oc2cc(=O)[nH]c3ccccc23)cc1,0.2,-152,-42,89*
Cc1ccc(S(=O)(=O)N2CCCCC2C(=O)NC(C)c2ccc3c(c2)OCCO3)cc1 (stereo not drawn),-2.1*,-13,-28,101
CCn1c(C)nc2cc(OC)ccc21,0.9,6,nt,102
OC(Cc1cccnc1)(c1ccccc1)c1ccccc1,0.05,-6,-3,89*
COc1ccc(CCNC(=O)C2COc3ccccc3O2)cc1 (stereo not drawn),-0.35,-2,22,102
CCOc1ccc(CN2CCc3nc(N4CCN(c5ccccn5)CC4)ncc3C2)cc1OC,nt,nt,nt,13*
NC(=O)n1c(CCC(=O)O)nc2sc3c(c2c1=O)CCC3,0,21,-28,85*
SMILES,AID504770,Mtb MbtI inh,Mtb MenB inh,Polio RdRp inh
Cc1nn(-c2ccccc2)c(C)c1C(=O)N(Cc1ccco1)Cc1cccs1,0.35,-24,-4,105
Cc1ccc(S(=O)(=O)CNC(=O)C(C)(C)C)cc1,-0.5,nt,nt,nt
CCCc1nc2ccc(NC(C)=O)cc2[nH]1,-0.7,-6,-3,102
COc1ccccc1N1C(=O)C=CC1=O,1.2,98*,nt,98
Cc1cc(C)c2c(N)c(C3=NC(C)(C)Cc4ccccc43)sc2n1,-0.65,nt,-12,107
O=C(O)CN=C1NC2(CCCC2)Cc2ccccc21,1.3,-1,34*,100
Cc1cc(C)nc(N2CCNCC2)n1,-0.1,58,12,102
COc1ccc(C2CC(=O)N3CN(C4CCCCC4)CSC3=C2C#N)c(OC)c1 (stereo not drawn),nt,nt,nt,54*
O=C(Cn1nc(Cc2ccncc2)c2ccccc2c1=O)NCCC1=CCCCC1,-2.2*,nt,nt,nt
CCCNC(=O)Nc1ccc(Br)cc1F,-0.65,-17,-5,103
COC(=O)c1c(NC(=O)COc2ccc(OC)cc2)sc2c1CCCC2,-0.75,nt,nt,nt
Cc1ccc(C(=O)NCC2CCCO2)cc1 (stereo not drawn),0.7,5,8,102
O=C1C=CC(=O)N1c1ccc(F)c(Cl)c1,2.4,93*,nt,101
COc1ccc(/C=N/N=C2/NC(=O)/C(=C(/C)c3nonc3C)S2)cc1OC,0.1,0,-1,101
Cc1ccc(C(=O)Nc2ccccc2C)cc1,-0.65,5,11,100
O=C1CN(/N=C/c2ccc(-c3ccc([N+](=O)[O-])cc3)o2)C(=O)N1,nt,17,-4,100
O=C(N/N=C1/CCS(=O)(=O)c2ccc(F)cc21)c1ccccn1,0,-9,15,90*
